Screening results: PubChem, National Center for Advancing Translational Sciences (NCATS)
TGFb SMAD3 inh – qHTS for Inhibitors of TGF-b; Potency, µM (series often up to 46.1 µM), inactives show at the top dose activity, negative = inhibition, most hits filed as inhibitors; 410,000 compounds, 1.2% hits; AID 588855, 2011; HepG2 CAGA-GFP TGF-b/SMAD3 reporter, GFP fluorescence, 18 h; TGF-beta stimulated, 500 pg/mL final; further: on the % scale 0 is the no-effect control and ±100 the full control effect; nearly all actives have a fitted effect of over 65% in size
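HEPG2 CAGA-GFP, 1000 cells/well; 2 h settle, 37 C; cpd via pin tool; TGF-b 500 pg/mL final; 18 h, 37 C; GFP imaging ex488/em500-530; %Activity normalised to -TGF-b and +DMSO controls; CRC fit, curve class.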
ATXN viability – Viability Counterscreen for Primary qHTS for Inhibitors of ATXN expression. 400,000 compounds, 0.49% hits. Potency, µM (highest dose often 56.7 µM), usual class: cytotoxic. AID 651635, 2014. S2 cells (HEK-293 line with an ATXN2-luciferase reporter) viability, CellTiter-Fluor protease fluorescence, 24 h; further: nearly all actives have a fitted effect of over 40% in size
DT40 TDP1 CPT – qHTS for Inhibitors of human tyrosyl-DNA phosphodiesterase 1 (TDP1): qHTS in cells in presence of CPT | chicken DT40 Tdp1-/-;hTDP1 cells + 20 nM CPT, ATP luminescence, 48 h | Potency, µM (series often up to 46.2 µM), without a hit: top-dose activity change, negative = growth inhibition, hits mostly inhibitors | 420,000 compounds, 12% hits | AID 686979, 2013; further: on the % scale 0 is the no-effect control and ±100 the full control effect; nearly all actives have a fitted effect of over 55% in size
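Chicken DT40 Tdp1-/- cells complemented with human TDP1, 400 cells/well, exposed to compounds plus 20 nM camptothecin for at least 48 h at 37 C; viability read as ATP content by CellTiter-Glo luminescence.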
ATXN2 expr inh – Primary qHTS for Inhibitors of ATXN expression | HEK-293 ATXN2-luciferase reporter, luminescence, 24 h | Potency, µM (titrated, usually from 57 µM), for the others: at the highest dose activity change, negative = inhibition, actives largely listed as inhibitors | 360,000 compounds, 0.72% hits | AID 1745845, 2022; further: on the % scale 0 is the no-effect control and ±100 the full control effect; nearly all actives have a fitted effect of over 55% in size
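ATXN2-luciferase reporter cells (luciferase flanked by upstream and downstream ATXN2 gene portions) were treated 24 h at 37 °C with compounds at up to 57 uM. SteadyGlo luminescence gave expression; GF-AFC fluorescence gave viability.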
TDP1 cell noCPT – qHTS for Inhibitors of human tyrosyl-DNA phosphodiesterase 1 (TDP1): qHTS in cells in absence of CPT; DT40 Tdp1-/- hTDP1 cells, no CPT, ATP luminescence, 48 h; Potency, µM (top dose mostly 46.2 µM), for inactives: top-dose activity change, negative = growth inhibition, most hits filed as inhibitors; 420,000 compounds, 15% hits; AID 686978, 2013; further: on the % scale 0 is the no-effect control and ±100 the full control effect; nearly all actives have a fitted effect of over 55% in size
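Cells were dispensed at 400 per well, compounds added by pin tool, plates incubated ≥48 hr at 37 °C, then CellTiter-Glo added for 30 min at room temperature before luminescence reading. Line: DT40 Tdp1-/- complemented with hTDP1; camptothecin omitted.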
HepG2 tox – qHTS for Inhibitors of TGF-b: Cytotox Counterscreen. HepG2 CAGA-GFP viability, ATP luminescence, 18 h. Potency, µM (highest dose often 46.1 µM), inactives show at the top dose activity change, negative = cytotoxicity, hits mostly cytotoxic. 410,000 compounds, 0.76% hits
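CellTiter-Glo luminescence gave cytotoxicity after 18 hours at 37 degrees C. The cells were HepG2 CAGA-GFP in 1% FBS DMEM, stimulated with 500 pg/mL TGF-beta after compound addition. %Activity was normalised to no-cell wells (complete cell-killing) and DMSO (no toxicity), and curves were fitted and classified.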
An asterisk follows results filed as active; i = inactive; ? = inconclusive; . = no result given; [ ] = dose if it differs, or a comment. Shown are actives, neighbours in structure and some others; about 17% of the full set was active somewhere. The call rests on the fitted dose curve; in most records, active means well fitted curve in the direction sought with a large enough effect; inconclusive means small, poorly fitted or top-dose-only effect, or another doubt; inactive means no such curve, though single readings can be large; an effect the other way counts as inactive or inconclusive. Potency means the concentration at half of the fitted maximal effect.

SMILES	TGFb SMAD3 inh	ATXN viability	DT40 TDP1 CPT	ATXN2 expr inh	TDP1 cell noCPT	HepG2 tox
NC(=O)CN1CCN(CCN2C(=O)c3cccc4cccc(c34)C2=O)CC1	-2%	i	-24%	0%	-26%	1%
O=C(Nc1cccc(C(=O)N2CCN(c3ccccc3F)CC2)c1)c1nsc2ccccc12	-16%	i	?	-10%	?	-12%
C[C@@](N)(C(=O)O)[C@@H]1C[C@@H]1C(=O)O	.	.	-18%	.	-19%	.
COC(=O)c1ccccc1C(=O)NCC1Cc2cc(-c3nc(C)cnc3C)ccc2O1 (stereo not given)	.	i	11%[9.04 µM]	.	-9%	.
Cc1ccc2c(c1)c1c(c(=O)n(-c3cccc(Cl)c3)c(=O)n1CC(=O)c1ccc(Cl)cc1)n2C	5%	i	1%	2%	-1%	-7%
Cc1ccc(C2=NCCn3nc4cc([N+](=O)[O-])ccc4c32)cc1	-10%	i	?	10%	?	-2%
CCOC(=O)c1c(NC(=O)CN2C(=O)NC3(CCCCC3C)C2=O)sc(C)c1C (stereo not given)	4%	?	21µM*	6%	21µM*	-18%
Cc1ccc(OCc2nc(C#N)c(N3CCN(Cc4ccccc4)CC3)o2)cc1	-7%	i	18µM*	-1%	?	-61%
Cc1cccc(C)c1-n1nnnc1C1c2ccccc2C(=O)N1CCc1ccc(O)cc1 (stereo not given)	.	i	?	9%	?	.
Cc1ccc(-n2c(C)cc(C(=O)CSc3nnnn3C)c2C)cc1	-15%	i	18µM*	0%	21µM*	-36%
Cc1c(C(=O)NCC2COCCO2)cnn1-c1nccc(-c2cccs2)n1 (stereo not given)	.	i	-22%	.	-26%	.
CCCCN(c1ccccc1)S(=O)(=O)c1cc2c3c(c1)C(C)C(=O)N3CCC2 (stereo not given)	?	.	10µM*	.	29µM*	-5%
O=C(c1cc(COc2ccc3ncccc3c2)on1)N1CCCC(O)C1 (stereo not given)	-7%	i	?	-1%	21µM*	-12%
CCOC(=O)C1=C[C@@H](c2ccccc2)N(S(=O)(=O)c2ccc(C)cc2)[C@H]1c1ccccc1Cl	-22%	i	?	-7%	26µM*	-16%
CCOc1cccc(C(=O)Nc2ccc(N(CC)CC)cc2)c1	-21%	?	21µM*	4%	?	5%
CC(C)NC(=O)CSc1nc2sccc2c(=O)n1-c1ccccc1	15%	i	-4%	-14%	?	16%
CCc1noc(C)c1C(=O)OCC(=O)Nc1cccc(C)c1	-5%	i	?	-13%	-2%	-5%
COc1ccc(C2=NS(=O)(=O)N(C)C(C(=O)Nc3cc(OC)c(OC)c(OC)c3)=C2)cc1	-27%	?	12µM*	-11%	15µM*	-18%
O=C(N[C@H]1c2ccccc2C[C@H]1O)[C@H]1O[C@@H](n2ccc(=O)[nH]c2=O)[C@H](O)[C@@H]1O	-9%	i	4%	2%	8%	6%
CC1=C(C(=O)Nc2ccc(C)cc2C)C(c2ccc(Cl)cc2)n2nc(C(=O)OC(C)C)nc2N1 (stereo not given)	1%	i	?	-2%	16µM*	18%
CCOc1ccc(C(=O)Nc2ccccc2C(=O)OCc2cc(=O)n3nc(C4CC4)sc3n2)cc1	4%	i	1%	15%	-1%	-1%
c1cc2c3c(cccc3c1)NC(c1ccc3c(c1)OCO3)N2	-15%	?	23µM*	.	?	-17%
COc1cccc(NC(=S)N2CCC(NC(=O)c3ccco3)CC2)c1	-9%	i	11%	-11%	-17%	-13%
O=C1O[C@@H](c2ccccc2)C[C@@H](O)[C@H](O)CCCc2ccccc21	.	i	-21%	-23%	?	.
CC(=O)Nc1nonc1-c1nnc(SCc2ccccc2Cl)n1C	2%	i	?	10%	?	1%
